A selection: hits, their analogues and other compounds. The true share with any hit is near 2.3%.
CHRM1 PAM: potentiates human M1 receptor response to acetylcholine; P11229; CHO-K1 hM1, Fluo-8 calcium fluorescence, ACh EC20; 0% = ACh EC20, 100% = maximal ACh; activation, % at 3 µM; 360,000 tested, 0.088% active; AID 588819; in the data active means activation above about 19%, passing the limit was not always enough
Target sequence (P11229 whole entry, looked up): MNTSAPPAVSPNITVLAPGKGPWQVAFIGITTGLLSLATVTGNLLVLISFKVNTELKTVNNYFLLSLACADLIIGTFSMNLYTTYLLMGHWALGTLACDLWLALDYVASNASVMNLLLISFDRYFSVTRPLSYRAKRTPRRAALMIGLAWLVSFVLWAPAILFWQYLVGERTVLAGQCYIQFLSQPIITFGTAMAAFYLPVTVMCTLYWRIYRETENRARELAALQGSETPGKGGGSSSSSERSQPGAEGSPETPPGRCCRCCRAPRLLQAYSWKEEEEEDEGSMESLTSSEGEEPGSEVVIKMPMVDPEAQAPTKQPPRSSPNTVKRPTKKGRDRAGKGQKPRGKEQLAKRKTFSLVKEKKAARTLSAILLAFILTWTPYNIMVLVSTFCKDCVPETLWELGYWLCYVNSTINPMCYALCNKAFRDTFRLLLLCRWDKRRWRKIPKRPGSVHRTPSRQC
M1 PAM parental: counter-screen for M1 PAMs: effect in parental CHO-K1 cells; ATP EC20, Fluo-8 calcium fluorescence; 0% at ATP EC20, 100% at ATP max; activation, % at 3 µM; 360,000 tested, 0.02% active;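 active means activation above the run cutoff, the mean activation of all test compounds plus 3 SD, cut at about 40% in these data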;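 further: peak over basal fluorescence ratio in a 140 s read after ATP addition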
CHO-K1 Ca antag: nonselective inhibitor or artifact in parental CHO-K1 cells; ATP-induced calcium, Fluo-8 fluorescence; inhibition, % at 3 µM; 360,000 tested, 0.6% active;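 active means inhibition above a per-plate cutoff, the plate's mean sample inhibition plus 3 SD, cut at about 24% in these data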;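 further: 0% = DMSO plus EC80 ATP and 100% = DMSO alone without ATP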
CHRM1 antagonist: blocks human M1 muscarinic receptor; P11229; CHO-K1 hM1, Fluo-8 calcium fluorescence, ACh EC80 antagonist; inhibition, % at 3 µM; 360,000 tested, 1.3% active; AID 588852;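 active means percent inhibition above its own plate's cutoff, namely the mean of that plate's compound wells plus 3 SD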;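 further: peak over basal fluorescence ratio during 140 s after agonist addition; 0% = ACh EC80 plus DMSO and 100% = DMSO alone without agonist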
M1 ag parental: M1 agonist counterscreen hit in parental CHO-K1 cells. Fluo-8 calcium fluorescence; scaled to maximal ATP response, vehicle zero. AID 602248. 360,000 tested, 0.48% active. activation, % at 3 µM; in the data active means activation above about 15%;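 further: untransfected CHO-K1 host cells lacking M1 receptor as counterscreen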
M1 ag: activates human CHRM1 receptor | activation, % at 3 µM | CHO-K1 hM1, Fluo-8 calcium fluorescence, agonist mode; 0% DMSO, 100% acetylcholine EC100 | 360,000 tested, 0.33% active | P11229;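 active means activation above the run's mean compound activation plus 3 SD, cut at about 16% in these data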;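 further: peak over basal fluorescence ratio within a 140 s kinetic read after compound addition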
An asterisk follows results filed as active; · = no result given.

SMILES	CHRM1 PAM	M1 PAM parental	CHO-K1 Ca antag	CHRM1 antagonist	M1 ag parental	M1 ag
CCOCCCN(C(=O)CNC(=O)c1ccco1)C(C(=O)NC1CCCC1)c1ccccc1C (stereo unspecified)	-0.1	5.1	44.5*	1.4	1.6	-0.1
COc1ccc(/C=C2/CCC(CN3CCOCC3)C2=O)cc1 (stereo unspecified)	7.4	4.0	-2.7	-11.0	2.0	-2.8
CCN(CC)CCC#CC(O)(c1ccccc1)C1CCCCC1 (stereo unspecified)	-37.3	13.4	-19.5	98.8*	3.4	-14.5
Fc1ccc(/C=C2\CCCC3=C2Nc2ncnn2C3c2ccc(F)cc2)cc1 (stereo unspecified)	-8.3	3.3	19.2	31.7*	5.4	1.9
O=C(Nc1ccccc1Cl)Nc1ccccc1Cl	5.3	22.2	-9.5	-9.5	0.7	-4.1
CCCNC(=O)Nc1nc(C(N)c2ccc(OC)cc2)cs1 (stereo unspecified)	-4.5	-1.4	6.3	-12.2	0.1	2.0
O=C(Nc1ccc(OCCO)cc1)c1csc([C@@H]2O[C@H](CO)[C@H](O)[C@H](O)[C@H]2O)n1	9.0	3.8	11.1	-20.7	2.3	-2.5
CC(C)c1ccc(S(=O)(=O)N2CCN(C(=O)c3cc([N+](=O)[O-])ccc3N3CCOCC3)CC2)cc1	7.6	7.7	-8.8	-21.9	0.2	-4.3
CCOC(=O)C1CCCN(C2=C(NS(=O)(=O)c3ccc(Br)cc3)C(=O)c3ccccc3C2=O)C1 (stereo unspecified)	-19.8	-9.1	4.8	29.6	3.9	41.0*
CC1CC(C)CN(C(=O)c2nn(C)c3c2CS(=O)(=O)c2ccccc2-3)C1 (stereo unspecified)	6.3	-15.6	7.6	-15.8	2.0	0.4
COc1cccc(CN(C)C(=O)c2cc(-c3cccs3)nc3ccccc23)c1	-16.5	5.4	27.2*	54.0*	6.4	-0.5
CC1CCC(C(C)C)C(OC(=O)CSc2nc(N)cc(=O)[nH]2)C1 (stereo unspecified)	2.3	-8.3	-4.2	1.7	3.3	-0.4
COc1ccc(-c2csc(NC(=O)c3nc(-c4ccccc4)oc3C)n2)cc1	10.2	-4.9	30.8*	2.0	-0.3	2.0
CCn1nnnc1NCc1ccc(SC)cc1	-0.3	14.5	-2.4	-5.2	0.3	-8.5
CN1CCC(OC(c2ccccc2)c2ccccc2)CC1	-26.2	-4.6	-2.6	99.5*	-0.3	-8.3
O=C(Cc1ccccc1)Nc1ccc(NC(=O)c2ccco2)nc1	13.9	-4.1	24.9*	-8.6	-0.1	0.2
O=C(Nc1ccc(N2CCOCC2)cc1)c1cccc(S(=O)(=O)N2CCCCC2)c1	-7.2	11.4	-9.7	-24.7	1.7	-2.5
COc1ccc(C(N)c2csc(Nc3cc(Oc4ccccc4)ncn3)n2)cc1 (stereo unspecified)	-28.7	15.7	-7.1	82.4*	11.4	1.9
COCCNC(=S)N1CCC(C(=O)c2ccc(F)cc2)CC1	18.2	6.5	-8.8	-18.2	0.8	3.3
CNc1ccc2ncc(-c3cccc(C(=O)N(C)C)c3)n2n1	7.5	20.1	-13.4	-11.6	0.9	-5.8
COC(=O)C1=C(C)Nc2nc3ccccc3n2C1c1cc(OC)c(OC)c(OC)c1 (stereo unspecified)	1.0	19.7	0.5	-8.0	17.2*	-5.3
c1ccc(C(CN2CCCCC2)Oc2ccccn2)cc1 (stereo unspecified)	-27.4	-22.4	8.6	83.2*	-0.2	-5.0
CN1CCN(c2ccc(NC(=S)NC(=O)c3cccc4c(Cl)cccc34)cc2)CC1	-30.2	-17.9	7.2	37.2*	0.2	-13.2
O=C1NC(=S)NC1(c1ccccc1)c1ccccc1	-28.9	-7.8	-3.5	47.0*	0.1	-8.8
CC(C)NC(=O)C1(C#N)C=C1c1ccccc1 (stereo unspecified)	·	9.3	-6.9	·	1.1	·
SMILES	CHRM1 PAM	M1 PAM parental	CHO-K1 Ca antag	CHRM1 antagonist	M1 ag parental	M1 ag
Cc1ccc(C)c(C(=O)OCC(=O)Nc2ccc(N3CCOCC3)cc2)c1	24.6*	12.2	-18.8	-23.8	0.7	3.2
O=C(CNc1ccc(C(F)(F)F)cc1)Nc1cccc(S(=O)(=O)N2CCCCC2)c1	-11.0	8.9	5.8	24.0*	7.1	-0.4
COc1cc(C2=NOC(C(=O)NCc3cccs3)C2)cc(OC)c1OC (stereo unspecified)	3.9	-10.7	-0.3	-3.8	2.1	1.4
OCCNCc1ccc(-c2ccccc2)cc1	2.9	2.2	5.3	-4.7	0.1	-7.6
Cc1c(CCOC(=O)CC23CC4CC(CC(C4)C2)C3)sc[n+]1CC(=O)c1ccccc1	-10.1	18.9	-14.3	19.2	0.6	-5.3
CC1(C(=O)Nc2ccc3c(c2)OCCO3)CCC(=O)N1CC(F)(F)F (stereo unspecified)	10.8	13.4	3.0	-9.2	0.8	-5.2
COc1ccc(Br)cc1C=NNS(=O)(=O)c1ccc(C)cc1	-18.8	-6.9	20.4	32.6*	0.2	0.7
Cc1nccn1CCC(=O)NC1CC(C)(C)Cc2c1cnn2-c1ccccc1 (stereo unspecified)	6.2	10.2	-14.5	-16.4	0.2	-7.6
O=C(NC(NC(=S)Nc1ccccc1)C(Cl)(Cl)Cl)c1cccc(Cl)c1 (stereo unspecified)	-16.4	-10.3	31.9*	29.8*	14.4	3.8
COc1cccc(C(=O)NC(=S)Nc2ccc(N3CCCC3)cc2)c1	-5.1	11.2	-12.4	10.7	0.2	-5.3
COc1cc(CN2CCc3ccc(NC(=O)CCc4ccccc4OC)cc3C2)ccc1O	6.3	11.6	1.9	-19.5	2.5	-6.0
CCN1CCN(CCCN(Cc2ccco2)C(=S)Nc2cccc(Cl)c2C)CC1	-11.3	-6.1	-0.1	18.0	0.0	-8.2
N#CC1=C(N)SC(N)=C(C#N)C1CCc1ccccc1	3.7	-9.1	28.5*	9.4	6.7	12.1
CCc1ccc(CN2CCC(Oc3ccc(C(=O)N4CCCC4)cc3)CC2)cc1	-23.7	-19.7	5.5	81.6*	0.6	-5.8
Cc1ccc(NC(=O)COc2ccc3c(c2)OCO3)c(Cl)c1	27.0*	10.9	-12.2	-13.3	0.7	6.9
Cc1cc(C)n(-c2ccc(F)cc2CN2CCN(Cc3ccccc3)C(CCO)C2)n1 (stereo unspecified)	-18.7	12.5	-10.8	39.5*	1.4	-6.5
O=c1c2c(-c3ccccc3)csc2nc2c3ccccc3c(NCCN3CCOCC3)nn12	-25.6	15.8	-12.5	91.8*	1.9	-7.4

Source: PubChem BioAssay (The Scripps Research Institute Molecular Screening Center)
